Data from PubChem BioAssay AID1814 (Broad Institute, 2009).
Among all 300,000 compounds or so, about 22,000 (7.3%) were called active. Inconclusive results (about 2%) are left out. No stated cut-off is given here; in the data, active means activity score below about -60%; inconclusive means mostly about -28% to -61%; inactive means positive scores. Many of the other results were omitted from the sample, so actives are more common in it than they were.

Test: Activators via SNCA 5'UTR binding, MLPCN (AID 1814)
Settings: alpha-synuclein 5'UTR reporter, activators screen; hits give low values; tested at 7.5 µM

SMILES | activity score
COC(=O)c1ccc(NC(=O)Nc2ccc(C)cc2)cc1 | -81.9% (active)
O=C(CSCc1cccs1)N1CCCC1 | -80.2% (active)
N#C/C=C\Oc1ccc(Cl)cc1N | -166% (active)
O=C(Nc1ccc(O)cc1)c1ccc(NC(=O)c2ccco2)cc1 | -72.7% (active)
CN(C)c1nc(N)nc(CSc2nnnn2-c2cccc3ccccc23)n1 | 68.9% (inactive)
c1ccc(-c2cc(-c3ccccc3)[nH]n2)cc1 | -106% (active)
COc1ccc(CCc2nc(-c3cccs3)no2)cc1 | -148% (active)
COc1ccccc1OCC(=O)O/N=C(\N)c1ccccn1 | -121% (active)
Cc1cccc(CS(=O)(=O)c2ncc(Cl)c(C(=O)Nc3ccc(F)cc3)n2)c1 | 59.7% (inactive)
COc1ccc(-c2nnc(SC(C)C#N)o2)cc1 (stereo not drawn) | -98.3% (active)
c1ccc(CN2CCC(N=C3NN=C(c4ccc5c(c4)OCCO5)CS3)CC2)cc1 | -223% (active)
CCn1c(SCC(=O)Nc2cccc(F)c2)nnc1-c1cc2cc(Br)ccc2o1 | -71.9% (active)
COc1ccc(C2CC(c3cccs3)=Nc3ccccc3S2)cc1OC (stereo not drawn) | -90.7% (active)
O=c1c(-c2ccccc2)coc2cc(O)ccc12 | -128% (active)
CCOc1ccc(C(=O)Nc2nccs2)cc1[N+](=O)[O-] | -123% (active)
CC(C)Sc1ncnc2c1cnn2-c1ccccc1 | -82.1% (active)
Cc1cccc(-n2ncc(Cl)c(Cl)c2=O)c1 | -220% (active)
Nc1ccc(C(=O)Nc2ccccc2N)cc1 | -714% (active)
COc1ccc(NC(=O)ON=C2c3ccccc3-c3ccccc32)cc1 | -102% (active)
COc1ccccc1-c1nnc(-c2ccc(F)cc2)o1 | -122% (active)
c1ccc(CSc2nnc(-c3ccco3)n2Cc2ccccc2)cc1 | -126% (active)
CN(CCO)c1ccc(/C=N/Nc2nncc3ccccc23)cc1 | 57.2% (inactive)

SMILES | activity score
c1ccc(-n2ncc3c2ncn2c(C4CCCCC4)nnc32)cc1 | -128% (active)
C/C(=N\NC(=O)c1ccc2ccccc2c1)c1cccnc1 | -68.8% (active)
O=C(/C=C/c1ccc2c(c1)OCCO2)c1ccc(O)cc1 | -260% (active)
CC(C)CNC(=O)c1cc(-c2ccc(Br)cc2)on1 | -187% (active)
O=C(c1nnc(-c2ccc(Cl)cc2)o1)C1CCCC1 | -86.2% (active)
CCCCOC(=O)c1[nH]c(C)c(C(=O)OC)c1C | -134% (active)
Cc1ccc(Oc2nc(-c3ccccn3)nc3ccccc23)cc1 | -92.6% (active)
Cc1cccn2c(=O)c(C=O)c(Nc3ccc(S(N)(=O)=O)cc3)nc12 | -500% (active)
CN1c2ccc(C=O)c3c(C=O)ccc(c23)N(C)C1(C)C | 67% (inactive)
O=C(Nc1ccc(N2CCOCC2)cc1)c1ccc(-c2ccccc2[N+](=O)[O-])o1 | -107% (active)
Nc1scc(-c2ccncc2)c1Cl | -79.4% (active)
COc1ccc2[nH]cc(CCN3C(=O)c4ccc(C(=O)O)cc4C3=O)c2c1 | -169% (active)
Cc1ccc(NC(=O)c2oc3ccccc3c2C)c([N+](=O)[O-])c1 | -101% (active)
O=C(Nc1ccc(Cl)cc1)c1ccsn1 | -143% (active)
COc1ccc(/C=C2\SC(=O)N(CCC(=O)NC3CCS(=O)(=O)C3)C2=O)cc1 (stereo not drawn) | -71.6% (active)
O=C(Cc1ccccc1)NCc1ccc(F)cc1 | -66.4% (active)
CCCCCc1ccc(-c2ccc(OCC)cc2)nc1 | 79.7% (inactive)
CCn1c2ccccc2c2cc(NC(=O)C/C(C)=N/NC(=O)c3ccccc3N)ccc21 | -110% (active)
CN(C(=O)c1ccccn1)c1nnc(-c2ccccn2)s1 | -110% (active)
CCOC(=O)c1cn[nH]c1NC(=S)Nc1ccccc1 | -131% (active)
Cc1ccc(N/N=C2\COC(C)(C)CC2=O)cc1 | -141% (active)
COc1cccc(C(=O)Nc2nc3ccc(S(C)(=O)=O)cc3s2)c1 | -102% (active)

SMILES | activity score
Cc1ccc(N=C2NC(=O)c3cccc([N+](=O)[O-])c32)cc1 | -141% (active)
Cc1ccsc1/C=C1\SC(N2CCOCC2)=NC1=O | -73% (active)
COc1ccc(-c2cn3ccsc3n2)cc1 | -105% (active)
O=C(NC1CCCCCCC1)c1cccs1 | -77.8% (active)
COc1ccc(S(=O)(=O)N2CCCC(C(=O)Nc3ccc(NC(=O)c4ccccn4)cc3)C2)cc1 (stereo not drawn) | -87.5% (active)
O=C(CSc1cccc[n+]1[O-])c1ccc(-c2ccccc2)cc1 | -146% (active)
COc1ccc(C(C#N)Nc2ccc(C)cc2)cc1 (stereo not drawn) | -61.8% (active)
CCc1ccc(-c2cc(C(=O)NN3CCN(C)CC3)c3ccccc3n2)cc1 | -112% (active)
O=C(c1cnn2ccccc12)N1CCc2ccccc21 | -123% (active)
O=C(NC(Nc1nc2ccc([N+](=O)[O-])cc2s1)(C(F)(F)F)C(F)(F)F)c1ccccc1 | 94.1% (inactive)
CCCc1cc(C(=O)Nc2ccc(C(=O)OC)cc2)cs1 | -74% (active)
Oc1ccc(Br)cc1/C=N/Nc1ccccn1 | 66.4% (inactive)
CCC(=O)Nc1nc2ccccc2n1Cc1ccccc1C | 65.5% (inactive)
O=C(Nc1ccccc1Cl)Nc1cccc2cccnc12 | -162% (active)
O=C(Nc1cc(C(F)(F)F)ccc1Cl)c1cc2nc3c(c(C(F)(F)F)n2n1)CCCC3 | -243% (active)
O=C(CN1C(=O)c2ccccc2S1(=O)=O)N1CCc2ccccc21 | 93.5% (inactive)
CN(Cc1ccco1)S(=O)(=O)c1nnc(NC(=O)c2ccccc2)s1 | -95.2% (active)
COCCn1c(=NC(=O)c2ccccc2[N+](=O)[O-])sc2cc(S(C)(=O)=O)ccc21 | -151% (active)
Cc1sc2ncnc(N3CCC(C(=O)Nc4nc5ccc(Cl)cc5s4)CC3)c2c1C | -183% (active)
CCOC(=O)c1cc2cc(C)ccc2[nH]1 | -132% (active)
NC(=S)N/N=C/c1coc2cc(Cl)ccc2c1=O | -88.7% (active)
Cc1c(C(=O)OC(C)C)sc(NC(=O)c2cccnc2)c1C#N | -80.1% (active)

SMILES | activity score
CCOc1ccc(NC(=O)Nc2cc(C)ccc2OC)cc1 | -78.4% (active)
COc1cccc(/C=C/c2ccc3ccccc3n2)c1OC(C)=O | 83.1% (inactive)
O=C(CC1SCCNC1=O)Nc1ccc(Cl)c(Cl)c1 (stereo not drawn) | -77.7% (active)
Cc1ccc(C(=O)Nc2ccc(C)c(S(=O)(=O)N(C)C)c2)s1 | -185% (active)
COc1ccc(NC(=O)/C(Cl)=C(/Cl)S(=O)Cc2ccc(C)cc2)cn1 (stereo not drawn) | 106% (inactive)
O=C(COc1ccc2oc3c(c2c1)CCCC3)Nc1ccccn1 | -131% (active)
Cc1ccc(NC(=O)Nc2cccc(C(F)(F)F)c2)nc1 | -115% (active)
CC(C)(C)NC(=O)Cn1nnc(-c2ccccc2Cl)n1 | -117% (active)
Cc1ccc(-c2nc(COC(=O)c3c(C)noc3C)cs2)cc1 | -170% (active)
COc1ccccc1N1CCN(C(=O)c2cc(=O)c3cc(C)cc(C)c3o2)CC1 | 78.3% (inactive)
S=C(NCCc1ccccc1)Nc1ccccc1 | -89.3% (active)
CC(=O)Nc1cccc(-c2csc(Nc3cccc(C)n3)n2)c1 | -234% (active)
COc1ccc(NC(=O)c2cc(-c3ccc(C)cc3)on2)cc1 | -154% (active)
CC(=O)Nc1ccc(/C=N/NC(=O)c2cccs2)cc1 | -159% (active)
Clc1ccc(N/N=C/c2cccs2)nn1 | -131% (active)
Cc1cccc(NC(=O)NC(=S)NC(=O)c2ccccc2)c1 | -62.7% (active)
Cc1ccc(NC(=O)c2cc3ccccc3o2)cc1 | -123% (active)
CCOC(=O)c1sc(=NC(=O)/C=C/c2cccs2)n(C)c1C | -201% (active)
O=C(Cc1cccs1)NCc1cccc(C(F)(F)F)c1 | -110% (active)
CC1(C)C=Cc2c(ccc3c2OC[C@@H](c2ccc(O)cc2O)C3)O1 | -154% (active)
Oc1ccc(-c2cccc(-c3ccc(O)cc3)c2)cc1 | -135% (active)
COC(=O)C1C(=O)c2c([nH]c(C(=O)OCCSC)c2C)CC1C (stereo not drawn) | -117% (active)

SMILES | activity score
COc1ccc(-c2nnc(SCc3cccnc3)o2)cc1 | -128% (active)
COc1ccc(COC(=O)c2n[nH]c3ccccc23)cc1F | -96.4% (active)
CC(C)Cc1cc(C(=O)Nc2cc(Br)ccc2O)no1 | -135% (active)
COc1ccc(-c2csc(NC3OC(=O)c4ccccc43)n2)cc1 (stereo not drawn) | -114% (active)
Cc1cccc(NC(=O)c2nc(S(=O)(=O)Cc3ccccc3)ncc2Cl)c1 | 84.8% (inactive)
COc1cc(NC(=O)c2ccc(-c3csc(C)n3)cc2)c(OC)cc1Cl | -64.4% (active)
CCC(NC(=O)c1cc(COc2ccc(F)c(F)c2)on1)c1ccncc1 (stereo not drawn) | -78.1% (active)
COc1ccc2nc(N3CCCC(O)C3)c(C#N)cc2c1 (stereo not drawn) | -114% (active)
C=CCn1c(SCC(N)=O)nnc1-c1cc2c(s1)CCC(CC)C2 (stereo not drawn) | -137% (active)
CN(C)c1ccc(/C=C/C(=O)c2ccc(O)cc2)cc1[N+](=O)[O-] | -203% (active)
Cc1sc(NC(=O)C2=COCCO2)c(C#N)c1C | -110% (active)
COC(=O)c1c(NC(=O)c2ccccc2F)sc2c1C(C(=O)OC)CC2 (stereo not drawn) | -72.4% (active)
CCN1CCN(c2ccc(NC(=O)c3cnccn3)cc2)CC1 | -97.4% (active)
O=C(O)c1ccccc1CSc1nc2ccccc2s1 | -62.9% (active)
O=C(NCCCN1CCOCC1)c1cc(-c2ccccc2F)no1 | -121% (active)
Cc1nn(C(=O)c2ccoc2C)c(N)c1-c1ccccc1 | -109% (active)
O=C(N/N=C/c1ccc([N+](=O)[O-])cc1)c1c[nH]c2ccccc12 | -66.7% (active)
CC(=O)c1ccc(NC(=O)c2sc3nc4n(c(=O)c3c2C)CCCCC4)cc1 | -89.5% (active)
O=C(CSc1ccc(-c2ccc(-n3cccn3)cc2)nn1)Nc1ccc([N+](=O)[O-])cc1 | -99.7% (active)
C/C(=N\Nc1ncc(Cl)cc1Cl)c1cccs1 | -91.6% (active)
